Bioassay records as filed in PubChem.
Compounds with a hit are over-represented: about 1.2% of the library has one in this group of screens.
RGS16-Gao HTS: modulators of RGS16 binding to Galphao, primary screen, biochemical, human proteins, multiplexed bead flow cytometry | AID 1441, 2008 | Regulator of G-protein signaling 16 (Homo sapiens) + Guanine nucleotide-binding protein … | binding response (% of control), % at 10 µM | actives 0.38% (n = 220,000) | bead-based flow cytometry RGS16-Galphao binding, fluorescence; actives lie on both sides;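 further: Galphao activated by GDP with aluminum fluoride before binding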
RGS7-Gao: RGS7-Galphao binding modulators, primary screen, biochemical, multiplexed bead flow cytometry; Guanine nucleotide-binding protein G(o) subunit alpha (Homo sapiens), P09471; actives lie on both sides; binding response (% of control), % at 10 µM; actives 0.35% (n = 220,000); AID 1439, 2008; in the data active means binding response below about 49% or above about 150%; inconclusive means no clear call, values can overlap the other calls; inactive means in between;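 further: fluorescent Galphao held in activated GDP-AlF4 state binding bead-coupled RGS7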
Target sequence (P09471 whole entry, looked up): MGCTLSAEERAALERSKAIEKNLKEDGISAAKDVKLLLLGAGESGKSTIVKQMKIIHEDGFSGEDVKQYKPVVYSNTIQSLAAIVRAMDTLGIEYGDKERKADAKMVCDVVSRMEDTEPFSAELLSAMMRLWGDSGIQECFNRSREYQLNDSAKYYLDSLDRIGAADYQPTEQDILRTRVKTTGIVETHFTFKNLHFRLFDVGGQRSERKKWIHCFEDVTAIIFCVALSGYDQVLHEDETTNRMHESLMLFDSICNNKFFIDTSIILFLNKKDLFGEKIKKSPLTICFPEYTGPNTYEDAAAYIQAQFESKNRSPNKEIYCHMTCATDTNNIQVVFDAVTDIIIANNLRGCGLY
Avidin fluor: green autofluorescence of compounds with avidin beads – biophysical, 488/530 nm, flow cytometry, artefact control, profiling panel; compound fluorescence 488/530 nm; stronger effect = higher value; fluorescence (KMESF) at 10 µM; actives 0.38% (n = 220,000); in the data active means fluorescence above about 47
GSH bead fluor: compound fluorescence on glutathione beads, profiling panel, artefact control, biophysical, 488/530 nm, flow cytometry | actives 0.25% (n = 190,000) | AID 1776, 2009 | fluorescence (KMESF) at 10 µM | GSH beads flow cytometry, compound fluorescence 488/530 nm; stronger effect = higher value; in the data active means fluorescence above about 89;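 further: glutathione beads carrying GST-tagged Bcl family fusion proteins plus one bare bead set; values are compound well signal with DMSO vehicle wells as background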
RGS4-Gao reg: modulators of RGS4 binding to Galphao, primary screen, biochemical, multiplexed bead flow cytometry | actives lie on both sides | Guanine nucleotide-binding protein G(o) subunit alpha (Homo sapiens), P09471 | binding response (% of control), % at 10 µM | actives 0.33% (n = 220,000); in the data active means binding response below about 49% or above about 150%; inactive means in between;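 further: fluorescent Galphao activated with aluminum fluoride binding bead-coupled RGS4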
RGS8-Gao: RGS8-Galphao binding modulators, primary screen, biochemical, multiplexed bead flow cytometry; Guanine nucleotide-binding protein G(o) subunit alpha (Homo sapiens), P09471; actives lie on both sides; response (percent of control binding), % at 10 µM; actives 0.34% (n = 220,000); AID 1423, 2008; in the data active means response below about 60% or above about 140%; inactive means in between;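 further: Galphao activated as the GDP aluminium fluoride complex binding bead-coupled RGS8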
RGS-Gao: modulators of RGS–Galpha-o binding, primary screen, biochemical, multiplexed beads, flow cytometry, RGS4/7/8/16/19; shares compounds with RGS16-Gao HTS; multiplexed bead flow cytometry; RGS4–Galpha-o binding response, % at 10 µM; actives 99% (n = 1,600);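 further: fluorescently labeled Galpha-o bound to GDP with aluminium fluoride binding biotinylated RGS beads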
Target sequence (P09471 whole entry, looked up): as above
Target sequence (P49798 whole entry, looked up): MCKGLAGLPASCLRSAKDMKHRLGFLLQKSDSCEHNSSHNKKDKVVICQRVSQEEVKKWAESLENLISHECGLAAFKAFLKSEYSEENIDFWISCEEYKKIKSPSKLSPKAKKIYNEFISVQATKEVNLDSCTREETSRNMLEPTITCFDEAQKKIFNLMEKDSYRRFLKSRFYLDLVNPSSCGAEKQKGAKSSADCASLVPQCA
Avidin counter: disruption of biotin probe capture by avidin, counter-screen for RGS protein interaction modulators, biochemical, flow cytometry, bead-based | shares compounds with RGS16-Gao HTS | streptavidin beads, fluorescein-biotin binding | inhibition, % at 10 µM | 1,700 tested, under 10 active | AID 1783, 2009;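 active means inhibition above 50%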;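 further: median green fluorescence of gated singlet beads compared with DMSO control wells; 0% = DMSO wells and 100% = complete loss of bead fluorescence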
RGS8-Gao single: RGS8-Galphao binding modulators, confirmation, biochemical, multiplexed bead flow cytometry, single concentration; shares compounds with RGS16-Gao HTS; bead-based flow cytometry RGS8-Galphao binding, fluorescence; actives lie on both sides; binding response (% of control), % at 10 µM; actives 3% (n = 1,700); AID 1836, 2009; in the data active means binding response below about 72% or above about 130%; inactive means in between;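 further: Galphao activated as GDP AlF4 complex before binding bead RGS8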
RGS7-Gao confirm: RGS7-Galphao binding modulators, confirmation, biochemical, multiplexed bead flow cytometry, single concentration | shares compounds with RGS16-Gao HTS | bead-based flow cytometry RGS7-Galphao binding; actives lie on both sides | response (percent of control binding), % at 10 µM | actives 7.8% (n = 1,700); in the data active means response below about 75% or above about 130%; inactive means in between;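 further: fluorescent Galphao activated with GDP and aluminum fluoride binding bead-coupled RGS7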
RGS16-Gao conf: modulators of RGS16-Galphao protein binding, confirmation, biochemical, single concentration, multiplexed bead flow cytometry; AID 1838, 2009; shares compounds with RGS16-Gao HTS; actives 4% (n = 1,700); bead-based flow cytometry; actives lie on both sides; response (% of control binding), % at 10 µM; in the data active means response below about 74% or above about 130%; inactive means in between;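 further: Galphao activated as the GDP aluminium fluoride complex binding bead-coupled RGS16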
RGS4-Gao confirm: modulators of RGS4-Galphao protein binding, confirmation, biochemical, single concentration, multiplexed bead flow cytometry. shares compounds with RGS16-Gao HTS. actives lie on both sides. binding response (% of control), % at 10 µM. actives 4% (n = 1,700). AID 1840, 2009; in the data active means binding response below about 74% or above about 130%; inactive means in between
RGS19-Gao single: regulators of RGS19-Galphao binding, confirmation, biochemical, single point, multiplexed bead flow cytometry; shares compounds with RGS16-Gao HTS; bead-based flow cytometry RGS19-Galphao binding; actives lie on both sides; response (percent of control binding), % at 10 µM; actives 5% (n = 1,700); in the data active means response below about 50% or above about 160%; inactive means in between;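 further: 100% = no compound control and 0% = blank background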
The depositor's hits bear a star; i = inactive; u = inconclusive; x = no result shown; + = active, no number; [ ] = remark or other dose. Unless noted, how the calls were made is not given here.

SMILES	RGS16-Gao HTS	RGS7-Gao	Avidin fluor	GSH bead fluor	RGS4-Gao reg	RGS8-Gao	RGS-Gao	Avidin counter	RGS8-Gao single	RGS7-Gao confirm	RGS16-Gao conf	RGS4-Gao confirm	RGS19-Gao single
CCc1ccccc1NCC(=O)Nc1ccc(Cl)c(C(F)(F)F)c1	20*	92	7	6	94	76	94*	-3	114	101	114	103	96
CSc1nc(N)nc(N(C)C)n1	106	u	4	x	106	102	x	x	x	x	x	x	x
Cc1ccc(CS/C(Nc2ccccc2C)=C(\C#N)C(=O)NCc2ccco2)c(C)c1	99	100	10	14	100	100	x	x	x	x	x	x	x
COc1ccc(CNc2nc3ccccc3n2C)c(O)c1	102	u	8	x	98	103	x	x	x	x	x	x	x
CC(=O)Nc1ccccc1P(=O)(c1ccccc1)c1ccccc1OC(C)=O (stereo unspecified)	102	u	10	x	99	98	x	x	x	x	x	x	x
O=C(COC(=O)Cn1cnc2ccccc21)NCc1ccc(F)cc1	103	u	9	15	101	102	x	x	x	x	x	x	x
CSc1ncccc1C(=O)Nc1nc2c(C)cccc2s1	109	102	13	4	101	104	x	x	x	x	x	x	x
CNCCCNC(=O)c1ccc(/C=N/O)nc1	102	102	10	13	101	100	x	x	x	x	x	x	x
CC1=NOC(=O)/C1=C/c1ccc(N(C)C)cc1	100	102	13	34	101	100	x	x	x	x	x	x	x
O=C(O)C1CCCCC1C(=O)Nc1cc(Cl)ccc1Cl (stereo unspecified)	99	49*	5	30	87	59*	87*	1	100	102	101	102	105
OC(COc1ccc(-c2ccccc2)cc1)CN1CCOCC1 (stereo unspecified)	102	104	13	28	104	101	x	x	x	x	x	x	x
Cc1ccc(N2C(=O)CC(NNc3nc4ccccc4s3)C2=O)cc1 (stereo unspecified)	i	33*	-1	13	19*	34*	x	0	103	98	99	97	83
Oc1ccccc1Nc1nc(NCC2CCCO2)c2ccccc2n1 (stereo unspecified)	89	41*	3	21	96	99	96*	2	100	105	103	101	104
O=C(NCCN=C1NS(=O)(=O)c2ccccc21)c1ccc2nccnc2c1	100	99	3	18	99	100	x	x	x	x	x	x	x
COc1ccc(NC(C)=O)cc1NC(=O)CN1CCN(C(=O)c2ccco2)CC1	i	123	2	32	130	153*[activator]	130*	1	109	112	112	110	121
NNC(=O)c1ccc(N2CCCCCC2)c([N+](=O)[O-])c1	100	97	12	14	99	98	x	x	x	x	x	x	x
Cc1ccc(S(=O)(=O)NC(=O)N(C)C2CCCCC2)cc1	103	u	3	x	100	99	x	x	x	x	x	x	x
Cc1ccc(C(=O)NNC2=NCCC2)cc1	97	102	6	38	98	97	x	x	x	x	x	x	x
CCN1C(=O)C(CC(=O)Nc2ccc(OC)cc2)N(Cc2ccco2)C1=S (stereo unspecified)	308	105	11	22	116	143*[activator]	116*	-1	99	90	96	96	77
O=C(/C=C/c1ccc2c(c1)OCO2)Nc1nc(-c2ccc(F)cc2)cs1	183*[activator]	102	7	12	82	119	82*	1	102	104	101	98	89
CCOC(=O)C1CCCN(C(=O)Cn2sc3nc(C)cc(C)c3c2=O)C1 (stereo unspecified)	17*	95	2	18	90	58*	90*	-1	61*	75*	16*	73*	15*
Cc1cc(C(=O)CSc2nc3ccccc3c(=O)n2C)c(C)n1Cc1ccc2c(c1)OCO2	+[activator]	121	152*	12	+[activator]	x	x	0	95	92	96	96	116
CC(C)=NNC1=NC(C)(C)Cc2ccccc21	102	u	5	x	93	103	x	x	x	x	x	x	x
Nc1nnc(SCC(=O)OCC(=O)NC23CC4CC(CC(C4)C2)C3)s1	7.7*	u	-1	12	19*	13*	x	0	106	109	107	105	97
Fc1cccc(Cl)c1/C=N/n1c(-c2cccnc2)n[nH]c1=S	1	88	6	10	88	59*	88*	-3	93	113	87	95	87
CCNC(=S)N(Cc1ccc(OC)cc1)C1CC(=O)N(c2ccc(OCC)cc2)C1=O (stereo unspecified)	x	x	x	18	x	x	x	0	102	108	107	103	99
Cc1ccc(N(Cc2cc3ccccc3[nH]c2=O)C(=O)c2cccs2)cc1C	102	u	6	x	108	102	x	x	x	x	x	x	x
COc1ccc2c(c1OC)C(=O)OC2Nc1ncc(Br)cc1Br (stereo unspecified)	188*[activator]	112	5	46	124	125	124*	0	100	102	100	100	100
